tim10-1 inh = tim10-1 yeast growth inhibition. AID 463190. 330,000 compounds, 2.2% hits. inhibition, % at 20 µM. S. cerevisiae tim10-1 ts strain growth, BacTiter-Glo, 24 h;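 active means inhibition of at least 40%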;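 further: mutant grown at 25 °C; 0% = DMSO wells with yeast and 100% = wells holding no yeast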
PfHsp90 set2 = growth inhibition of yeast expressing Plasmodium Hsp90. S. cerevisiae expressing PfHsp90, BacTiter-Glo ATP, 48 h; yeast lacking PDR1 and PDR3 efflux regulators. inhibition, % at 9.4 µM. 310,000 compounds, 0.32% hits. AID 504621;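 active means every replicate shows inhibition above about 80%, whatever the replicate mean, limit read from the data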;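 further: 0% = DMSO neutral controls and 100% = 20 µM radicicol positive controls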
TIM10 inh = growth inhibitors of TIM10 yeast strain; S. cerevisiae TIM10 strain growth, BacTiter-Glo luminescence, 24 h; inhibition, % at 10 µM; 330,000 compounds, 1.4% hits;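 active means inhibition of 40% or more at the single tested concentration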;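 further: wild-type TIM10 isogenic control strain grown at permissive 25 °C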
tim23-1 inh = inhibits growth of tim23-1 mutant yeast. S. cerevisiae tim23-1 growth, BacTiter-Glo luminescence, 24 h. inhibition, % at 20 µM. 330,000 compounds, 1.3% hits. AID 463212;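 active means growth inhibition of the mutant yeast at or above 50%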;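 further: temperature-sensitive mutant grown at 25 °C; plate controls were DMSO-treated mutant yeast for no effect and medium wells lacking yeast for full effect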
NALP1 yeast inh = NALP1 inhibition; AID 2071; S. cerevisiae NALP1/ASC/caspase-1 growth, X-gal OD620, 72 h; 280,000 compounds, 0.61% hits; inhibition, % at 10 µM; in the data active means inhibition mostly above about 24%, no sharp cut-off; inactive means mostly below about 32%
NALP3 yeast inh = inhibitors of NALP3 inflammasome in yeast; Yeast reconstituted NLRP3/ASC/caspase-1, beta-gal luminescence, 24 h; inhibition, % at 10 µM; 330,000 compounds, 0.39% hits; AID 2825;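 active means inhibition of 50% or more; inactive means inhibition below 50%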;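 further: plate controls were induced DMSO wells for no effect and uninduced yeast grown without galactose for full effect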
NALP3 yeast conf = NALP3 inhibition confirmation in yeast. shares compounds with NALP3 yeast inh. yeast expressing human NALP3, luminescence. inhibition, % at 10 µM. 1,300 compounds, 81% hits. AID 435006; in the data active means inhibition above about 48%
Casp1-ASC yeast = counter-screen for NALP3 inhibitors: yeast caspase-1-ASC | shares compounds with NALP3 yeast inh | yeast expressing Caspase-1-ASC, luminescence counter screen | inhibition, % at 10 µM | 1,000 compounds, 66% hits
NALP3 retest = confirmation retest of NALP3 inhibitors in yeast | inhibition, % at 10 µM | shares compounds with NALP3 yeast inh | 1,000 compounds, 53% hits | yeast expressing human NALP3, luminescence read-out
tim10-1 confirm = tim10-1 yeast growth inhibition, confirmed. shares compounds with tim10-1 inh. S. cerevisiae tim10-1 ts strain growth, BacTiter-Glo, 24 h. inhibition, % at 20 µM. 7,400 compounds, 56% hits. AID 463213;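 active means inhibition of yeast growth at or above a set limit in either of two repeat tests at 20 µM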;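 further: tim10-1 mutant grown at permissive 25 °C to find synthetic lethal compounds; 0% = DMSO yeast wells and 100% = medium wells without yeast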
TIM10 conf = confirmation of TIM10 yeast growth inhibitors; shares compounds with TIM10 inh; S. cerevisiae tim10 strain growth, BacTiter-Glo luminescence, 24 h; inhibition, % at 10 µM; 4,600 compounds, 63% hits;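 active means inhibition of yeast growth at or above a set limit in either of two replicates at 10 µM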;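 further: this counterscreen used the strain with wild-type TIM10; 0% = yeast with DMSO and 100% = medium wells lacking yeast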
tim23-1 confirm = tim23-1 yeast growth inhibition, confirmed | shares compounds with tim23-1 inh | S. cerevisiae tim23-1 growth, BacTiter-Glo luminescence, 24 h | inhibition, % at 20 µM | 4,400 compounds, 83% hits | AID 463218;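 active means inhibition above about 39% in either of two replicate wells at 20 µM, limit read from the data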;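 further: temperature-sensitive tim23-1 mutant grown at 25 °C; 0% = DMSO wells with yeast and 100% = medium wells without yeast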
An asterisk follows results filed as active; x = no result given; + = active, no number. In the library only some 4.2% were active in any assay of this set; here they are far more common. Unless noted, no stated cut-off is given here; in the data, active means inhibition above about 50%; inactive means the rest.

SMILES	tim10-1 inh	PfHsp90 set2	TIM10 inh	tim23-1 inh	NALP1 yeast inh	NALP3 yeast inh	NALP3 yeast conf	Casp1-ASC yeast	NALP3 retest	tim23-1 confirm	others
CCCCOCCCN1CC(=O)N2[C@@H](Cc3c([nH]c4ccccc34)C2(C)C)C1=O	23	-8	6	25	14	-14	x	x	x	x
O=C1CC(C2CCCO2)C(=O)N1c1ccc(Cl)c(Cl)c1 (stereo not given)	2	x	2	8	-11	1	x	x	x	x
CCCNC(=O)c1ccc(-c2nc3ccccc3s2)s1	3	56	55*	56*	19	58*	76*	32	33	77*	TIM10 conf=33*
C=CCOc1ccccc1C(=O)/C=C1/C(=O)Nc2ccccc21	50*	-24	80*	89*	-23	59*	75*	53*	59*	16	tim10-1 confirm=+;TIM10 conf=64*
CC(=O)c1ccc(OCc2ccc(Oc3c(Cl)cccc3[N+](=O)[O-])cc2)cc1	11	0	2	2	7	8	x	x	x	x
O=[N+]([O-])c1ccc(NCCCNS(=O)(=O)c2ccc(Cl)cc2)c(Cl)c1	24	-19	20	39	28	7	x	x	x	x
CC1CC1C(=O)Nc1ccc(-c2ccccc2)cc1 (stereo not given)	35	0	43*	43	47	51*	64*	x	x	x	TIM10 conf=36*
CC(=O)Oc1c(C)c(=O)n(C)c2ccccc12	3	-18	-10	14	21	-18	x	x	x	x
Fc1cccc(/C=N/Nc2ccc3ccccc3n2)c1	-2	-1	5	23	15	20	x	x	x	x
O=C(NCCC1=CCCCC1)c1c(O)nc2ccccn2c1=O	51*	-22	31	56*	18	63*	76*	52*	55*	56*	tim10-1 confirm=-6
Nc1c(Cl)cc(C2=NCCn3nc4cc(C(F)(F)F)ccc4c32)cc1Cl	5	2	2	22	x	17	x	x	x	x
Cc1ccc(C(C[N+](=O)[O-])c2c(-c3ccccc3O)[nH][nH]c2=O)cc1 (stereo not given)	44*	-49	33	66*	114*	51*	51*	77*	58*	56*	tim10-1 confirm=37*
O=C(CCN1CCC(c2cccs2)=N1)c1cccs1	41*	x	63*	63*	-4	90*	90*	96*	87*	84*	tim10-1 confirm=30;TIM10 conf=69*
O=C(C=Cc1ccccc1)Nc1ccccc1	x	12	x	x	x	x	x	x	x	x
CCNC(=O)c1c(O)c2ccccc2[nH]c1=O	13	26	27	54*	-23	68*	79*	53*	71*	41*
O=C(Nc1ccc(F)cc1)C1CCN(S(=O)(=O)c2cccc3nonc23)CC1	-4	-9	5	-4	4	6	x	x	x	x
Cn1c(=NC(=O)CS(=O)(=O)c2ccccc2)sc2ccccc21	7	-15	-6	6	x	9	x	x	x	x
CC(C)(C)C1CCC(=NOC(=O)c2ccc(F)cc2)CC1 (stereo not given)	45*	-80	85*	67*	-22	59*	79*	54*	42	62*	tim10-1 confirm=4;TIM10 conf=83*
CC1=C/C(=N\OS(=O)(=O)c2ccccc2)C(C)=CC1=O	91*	105*	87*	-109	31	50	39	x	x	x	tim10-1 confirm=80*;TIM10 conf=-13
Nc1c(N(Cc2ccco2)C(=O)COc2ccccc2)c(=O)[nH]c(=O)n1Cc1ccccc1	3	8	9	12	x	1	x	x	x	x
Cc1ccc(Nc2c(-c3ccccn3)nc3cc(C)ccn23)cc1	36	4	25	57*	-3	53*	63*	50*	41	50*
O=Cc1cn(-c2ccccc2)nc1-c1ccc2c(c1)OCCO2	53*	26	47*	72*	-19	50*	57*	52*	60*	78*	tim10-1 confirm=59*;TIM10 conf=62*
O=C(NC(=S)Nc1cnc2ccccc2c1)c1ccccc1	18	8	51*	53*	-7	73*	64*	65*	59*	69*	TIM10 conf=54*
O=C(Nc1ccccc1)c1ccccc1N=Cc1ccccc1O	-5	11	4	12	27	17	x	x	x	x
CN(CCO)c1cc(Sc2nc3ccccc3s2)c2nonc2c1[N+](=O)[O-]	41*	6	53*	14	-10	62*	65*	x	x	x	tim10-1 confirm=39*;TIM10 conf=26*
SMILES	tim10-1 inh	PfHsp90 set2	TIM10 inh	tim23-1 inh	NALP1 yeast inh	NALP3 yeast inh	NALP3 yeast conf	Casp1-ASC yeast	NALP3 retest	tim23-1 confirm	others
Cn1c(=O)c2[nH]c(Cc3ccsc3)nc2n(C)c1=O	x	-5	x	x	x	x	x	x	x	x
Cc1sc(NC(=O)c2cccs2)nc1-c1ccccc1	15	x	47*	33	-27	68*	67*	55*	46	x	TIM10 conf=28
CCOc1ccc(N/C=C/C(=O)c2ccccc2)c([N+](=O)[O-])c1	38	18	70*	57*	51*	59*	-27	x	x	77*	TIM10 conf=-1
Cc1ccc(-c2csc(NC(=O)/C=C/c3ccco3)c2C(=O)O)cc1	76*	28	81*	79*	9	83*	90*	90*	84*	89*	tim10-1 confirm=74*;TIM10 conf=79*
COc1ccc(OC)c(C(C)NC(=O)C(C)n2cc([N+](=O)[O-])cn2)c1 (stereo not given)	4	-19	-5	8	x	-2	x	x	x	x
CCC(C)(C)NC(=O)CN(Cc1ccccc1)C(=O)CCC(=O)Nc1nccs1	11	11	5	8	6	24	x	x	x	x
NC(=S)N/N=C/c1ccc(C23CC4CC(CC(C4)C2)C3)cc1	-24	x	-7	75*	5	64*	34	x	x	68*
CCOC(=O)c1sc(NC(=O)CSc2nc(-c3ccco3)cc(C(F)(F)F)n2)c(C(=O)OC)c1C	-9	x	5	-8	3	16	x	x	x	x
COc1cc2c(cc1OC)CN(C(=O)c1ccncc1)CC2	12	4	-8	16	13	-14	x	x	x	x
O=C(Nc1ccc(Cl)cn1)C1CC1	2	11	6	13	-6	16	x	x	x	x
Cc1ccc(-c2csc(NC(=O)c3cccc(C)c3)c2C(=O)O)cc1	72*	30	83*	83*	x	65*	70*	66*	61*	89*	tim10-1 confirm=84*;TIM10 conf=90*
CC1CCN(CCCN2C(=O)C3C(C(=O)Nc4ccc(Cl)cc4)C4C=CC3(O4)C2C(=O)NC2CCCCC2)CC1 (stereo not given)	-27	-31	7	9	6	4	x	x	x	x

Bioassay records: PubChem BioAssay, several laboratories
